Reference: PubChem BioAssay (NCATS)
Inconclusive results are not listed. The source made the active and inactive calls. Unless noted, calls follow the shape of the dose curve; as a rule, active = well fitted curve in the direction sought with a large enough effect; inconclusive = small, poorly fitted or top-dose-only effect, or another doubt; inactive = no such curve, though single readings can be large; an effect the other way counts as inactive or inconclusive.

What was measured:
[1] = molecular target: ATP-dependent 6-phosphofructokinase (Trypanosoma brucei brucei) (UniProt O15648); assay: qHTS Assay to Find Inhibitors of T. brucei phosphofructokinase: hit validation (AID 492961);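 also: luminescence reports ADP formed as PFK phosphorylates fructose-6-phosphate with ATP; % is scaled to controls: 0 for no effect and ±100 for the full control effect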
Sequence of ATP-dependent 6-phosphofructokinase (Trypanosoma brucei brucei) (O15648 whole entry, looked up): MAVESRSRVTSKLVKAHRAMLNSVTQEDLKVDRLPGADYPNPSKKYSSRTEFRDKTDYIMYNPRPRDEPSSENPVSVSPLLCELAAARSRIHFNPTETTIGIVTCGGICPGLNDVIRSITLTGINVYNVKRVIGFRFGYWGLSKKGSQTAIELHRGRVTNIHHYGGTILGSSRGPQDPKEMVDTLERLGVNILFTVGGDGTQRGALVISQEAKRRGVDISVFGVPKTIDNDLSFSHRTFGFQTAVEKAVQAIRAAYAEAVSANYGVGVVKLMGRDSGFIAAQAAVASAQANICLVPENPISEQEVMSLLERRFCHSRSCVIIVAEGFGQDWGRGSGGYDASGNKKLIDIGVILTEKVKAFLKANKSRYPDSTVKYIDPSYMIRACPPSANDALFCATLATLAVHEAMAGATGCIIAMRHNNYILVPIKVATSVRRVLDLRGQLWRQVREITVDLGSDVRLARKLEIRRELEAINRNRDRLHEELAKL
Method in brief: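 Inhibition of parasite PFK is measured as reduced ADP formation, quantified via luciferase after ATP depletion. Assay used 0.1 mM ATP, 0.5 mM F6P, 1.25 nM enzyme, 45 min incubation.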

[2] = molecular target: Ubiquitin carboxyl-terminal hydrolase 1 (Homo sapiens) (UniProt O94782); assay: Inhibitors of USP1/UAF1: Pilot qHTS (AID 504865);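 also: rhodamine fluorescence freed from ubiquitin-rhodamine substrate followed over time; top concentration of the series differs between compounds; % is scaled to controls: 0 for no effect and ±100 for the full control effect; nearly all actives have a fitted effect of over 35% in size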
Sequence of Ubiquitin carboxyl-terminal hydrolase 1 (Homo sapiens) (O94782 whole entry, looked up): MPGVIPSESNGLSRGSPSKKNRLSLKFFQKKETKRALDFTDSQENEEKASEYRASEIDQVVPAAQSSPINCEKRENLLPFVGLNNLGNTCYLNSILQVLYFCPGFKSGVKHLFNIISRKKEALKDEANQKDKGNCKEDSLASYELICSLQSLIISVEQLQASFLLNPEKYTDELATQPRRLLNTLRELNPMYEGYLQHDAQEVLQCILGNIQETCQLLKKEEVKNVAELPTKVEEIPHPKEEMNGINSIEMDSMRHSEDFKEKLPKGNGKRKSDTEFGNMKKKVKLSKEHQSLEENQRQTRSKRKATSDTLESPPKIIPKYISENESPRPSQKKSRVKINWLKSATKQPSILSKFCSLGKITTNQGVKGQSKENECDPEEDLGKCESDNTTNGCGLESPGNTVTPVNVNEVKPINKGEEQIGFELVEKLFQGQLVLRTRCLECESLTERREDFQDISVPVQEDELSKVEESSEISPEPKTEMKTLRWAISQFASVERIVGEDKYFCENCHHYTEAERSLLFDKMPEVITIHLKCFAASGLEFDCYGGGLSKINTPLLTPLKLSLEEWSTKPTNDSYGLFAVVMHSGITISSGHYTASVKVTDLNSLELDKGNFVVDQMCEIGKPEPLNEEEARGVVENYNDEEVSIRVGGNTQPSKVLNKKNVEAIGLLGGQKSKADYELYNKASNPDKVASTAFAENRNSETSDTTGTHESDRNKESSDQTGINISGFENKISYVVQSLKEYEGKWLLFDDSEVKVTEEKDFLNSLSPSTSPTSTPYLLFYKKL
Method in brief: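 1nM USP1/UAF1 + cpd, 15 min RT; start w/ Ub-Rho 150nM final; kinetic FL 480/540 nm, 6 reads q60 s. Buffer 50mM HEPES pH 7.8, 0.5mM EDTA, 1mM TCEP, 0.01% Tween-20, 0.1 mg/ml BSA.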

[3] = molecular target: Luciferin 4-monooxygenase (Photinus pyralis) (UniProt P08659); assay: Biochemical firefly luciferase enzyme assay for NPC (AID 624030);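 also: purified P. pyralis luciferase at 10 nM with luciferin and ATP substrate; 0% = DMSO and -100% = full luciferase inhibition by PTC124 control; nearly all actives have a fitted effect of over 70% in size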
Sequence of Luciferin 4-monooxygenase (Photinus pyralis) (P08659 whole entry, looked up): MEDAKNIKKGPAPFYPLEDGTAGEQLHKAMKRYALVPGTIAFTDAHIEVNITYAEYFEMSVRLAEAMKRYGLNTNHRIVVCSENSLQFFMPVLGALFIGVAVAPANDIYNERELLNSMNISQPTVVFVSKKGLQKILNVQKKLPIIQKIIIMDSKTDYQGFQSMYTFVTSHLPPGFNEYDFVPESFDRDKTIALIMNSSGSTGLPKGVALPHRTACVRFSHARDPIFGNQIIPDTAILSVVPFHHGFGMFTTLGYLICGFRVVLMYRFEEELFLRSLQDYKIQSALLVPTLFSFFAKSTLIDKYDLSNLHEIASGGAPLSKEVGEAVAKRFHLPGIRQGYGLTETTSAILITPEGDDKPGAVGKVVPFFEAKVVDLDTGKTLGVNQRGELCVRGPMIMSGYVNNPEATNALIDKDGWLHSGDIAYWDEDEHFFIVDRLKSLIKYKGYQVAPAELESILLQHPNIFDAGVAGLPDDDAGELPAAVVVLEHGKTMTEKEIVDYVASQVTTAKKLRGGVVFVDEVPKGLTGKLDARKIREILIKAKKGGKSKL
Method in brief: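 Purified P. pyralis luciferase at 10 nM in 50 mM Tris Acetate (final), luminescence read within 5 minutes of enzyme addition to compounds. Activity normalised to PTC124 versus DMSO; concentration-response curves classed by r2, magnitude and activity.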

[4] = S16 Schwann cell viability assay (CellTiter-Glo assay) (AID 624031);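 also: cellular ATP luminescence as a viability measure; plate controls were DMSO-treated cells for no effect and cell-free wells for full effect; nearly all actives have a fitted effect of over 70% in size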
Method in brief: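 Luminescent ATP read-out (CellTiter-Glo) after 24 h compound exposure of native S16 rat Schwann cells at 37 °C. Signals were normalized between cell-free wells and DMSO-treated cells, set as 0% activity.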

[5] = S16 Schwann cell PMP22 intronic element firefly luciferase assay (AID 624032);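 also: plate controls were DMSO for no effect and PTC124 positive control mean for full effect; nearly all actives have a fitted effect of over 30% in size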
Method in brief: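 Rat S16 Schwann cells stably carrying firefly luciferase driven by a PMP22 intronic element, in 10% FBS, treated 24 h at 37 C. ONE-Glo luminescence normalized to PTC124 control and DMSO (0%); curves classed by r2, magnitude and activity.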

[6] = S16 Schwann cell PMP22 intronic element beta-lactamase assay (AID 624044; calls by dose curve;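 also: 0% = DMSO and -100% = potassium clavulanate positive control; nearly all actives have a fitted effect of over 15% in size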); conditions: S16 rat Schwann cells, PMP22 element beta-lactamase FRET, 24 h; ratio activity, negative = inhibition: at 38.3 µM (top of the series)
Method in brief: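 Rat S16 Schwann cells with beta-Lac driven by a PMP22 intronic element, compound-treated 24 h at 37 °C. LiveBLAzer FRET B/G read: 460 nm normalized to potassium clavulanate vs DMSO; 535 nm FRET as viability; concentration-effect curves classified.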

[7] = qHTS profiling for inhibitors of Plasmodium falciparum proliferation (AID 504749);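 also: 0% = DMSO vehicle and full inhibition = artemisinin control; nearly all actives have a fitted effect of over 60% in size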; conditions: P. falciparum in erythrocytes, SYBR Green DNA, 72 h, at 28.7 µM (top of the series)
Method in brief: (§1)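 Readout was DNA-dye fluorescence from lysed cultures, ex 485/em 535 nm. Parasitized red cells had grown 72 h with compound; data scaled between 0.29 uM artemisinin and DMSO wells and corrected using vehicle-only plates.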

[8] = tested on: 3D7; assay: as above; conditions: P. falciparum in erythrocytes, SYBR Green DNA, 72 h; series mostly up to 28.7 µM
Method in brief: as §1

[9] = tested on: 7G8; assay: as above; conditions: P. falciparum in erythrocytes, SYBR Green DNA, 72 h; series mostly up to 28.7 µM
Method in brief: as §1

[10] = tested on: AA1029; assay: as above; conditions: P. falciparum in erythrocytes, SYBR Green DNA, 72 h; series mostly up to 28.7 µM
Method in brief: as §1

[11] = tested on: AS120; assay: as above; conditions: P. falciparum in erythrocytes, SYBR Green DNA, 72 h; series mostly up to 28.7 µM
Method in brief: as §1

[12] = tested on: ATS189; assay: as above; conditions: P. falciparum in erythrocytes, SYBR Green DNA, 72 h; series mostly up to 28.7 µM
Method in brief: as §1

[13] = tested on: ATS95; assay: as above; conditions: P. falciparum in erythrocytes, SYBR Green DNA, 72 h; series mostly up to 28.7 µM
Method in brief: as §1

[14] = tested on: C2A; assay: as above; conditions: P. falciparum in erythrocytes, SYBR Green DNA, 72 h; series mostly up to 28.7 µM
Method in brief: as §1

[15] = tested on: CP185; assay: as above; conditions: P. falciparum in erythrocytes, SYBR Green DNA, 72 h; series mostly up to 28.7 µM
Method in brief: as §1

[16] = tested on: CP191; assay: as above; conditions: P. falciparum in erythrocytes, SYBR Green DNA, 72 h; series mostly up to 28.7 µM
Method in brief: as §1

[17] = tested on: CP192; assay: as above; conditions: P. falciparum in erythrocytes, SYBR Green DNA, 72 h; series mostly up to 28.7 µM
Method in brief: as §1

[18] = tested on: CP194; assay: as above; conditions: P. falciparum in erythrocytes, SYBR Green DNA, 72 h; series mostly up to 28.7 µM
Method in brief: as §1

[19] = tested on: CP201; assay: as above; conditions: P. falciparum in erythrocytes, SYBR Green DNA, 72 h; series mostly up to 28.7 µM
Method in brief: as §1

[20] = tested on: CP203; assay: as above; conditions: P. falciparum in erythrocytes, SYBR Green DNA, 72 h; series mostly up to 28.7 µM
Method in brief: as §1

[21] = tested on: CP211; assay: as above; conditions: P. falciparum in erythrocytes, SYBR Green DNA, 72 h; series mostly up to 28.7 µM
Method in brief: as §1

[22] = tested on: CP215; assay: as above; conditions: P. falciparum in erythrocytes, SYBR Green DNA, 72 h; series mostly up to 28.7 µM
Method in brief: as §1

[23] = tested on: CP217; assay: as above; conditions: P. falciparum in erythrocytes, SYBR Green DNA, 72 h; series mostly up to 28.7 µM
Method in brief: as §1

[24] = tested on: CP237; assay: as above; conditions: P. falciparum in erythrocytes, SYBR Green DNA, 72 h; series mostly up to 28.7 µM
Method in brief: as §1

[25] = tested on: CP238; assay: as above; conditions: P. falciparum in erythrocytes, SYBR Green DNA, 72 h; series mostly up to 28.7 µM
Method in brief: as §1

[26] = tested on: CP247; assay: as above; conditions: P. falciparum in erythrocytes, SYBR Green DNA, 72 h; series mostly up to 28.7 µM
Method in brief: as §1

[27] = tested on: CP250; assay: as above; conditions: P. falciparum in erythrocytes, SYBR Green DNA, 72 h; series mostly up to 28.7 µM
Method in brief: as §1

[28] = tested on: CP252; assay: as above; conditions: P. falciparum in erythrocytes, SYBR Green DNA, 72 h; series mostly up to 28.7 µM
Method in brief: as §1

[29] = tested on: CP256; assay: as above; conditions: P. falciparum in erythrocytes, SYBR Green DNA, 72 h; series mostly up to 28.7 µM
Method in brief: as §1

[30] = tested on: CP260; assay: as above; conditions: P. falciparum in erythrocytes, SYBR Green DNA, 72 h; series mostly up to 28.7 µM
Method in brief: as §1

[31] = tested on: CP262; assay: as above; conditions: P. falciparum in erythrocytes, SYBR Green DNA, 72 h; series mostly up to 28.7 µM
Method in brief: as §1

[32] = tested on: CP265; assay: as above; conditions: P. falciparum in erythrocytes, SYBR Green DNA, 72 h; series mostly up to 28.7 µM
Method in brief: as §1

CCCCN1CC(O)C(O)C(O)C1CO (stereo not drawn)
inactive: Potency [1] | Potency [2] | Potency [3] | Potency [4] | Potency [5] | Potency [6] | activity, negative = inhibition ([7]; parasite line A) 0.477% | activity, negative = inhibition ([7]; parasite line B) 1.06% | Potency [8] | Potency [9] | Potency [10] | Potency [11] | Potency [12] | Potency [13] | Potency [14] | Potency [15] | Potency [16] | Potency [17] | Potency [18] | Potency [19] | Potency [20] | Potency [21] | Potency [22] | Potency [23] | Potency [24] | Potency [25] | Potency [26] | Potency [27] | Potency [28] | Potency [29] | Potency [30] | Potency [31] | Potency [32]
